Neddyl block: blocks human cullin neddylation; P61081+Q13564; TR-FRET cullin neddylation, biochemical; calls only at 25 µM; 360,000 compounds, 0.58% hits; in the data active = inhibition above about 36%
PKA-R2B activ: activates the human PKA-R2B holoenzyme complex; P22694+P31323; PKA-R2B holoenzyme dissociation, Cy5-IP20 fluorescence polarization; R2B truncated from residue 108, S112A mutant; 0% DMSO only, 100% 113 µM cGMP; activation, % at 11.4 µM; 340,000 compounds, 0.079% hits;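 active = activation above a cutoff set at the mean over all compounds plus 3 SD, cut at about 18% in these data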;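 also: higher means more holoenzyme dissociation and a rise in polarization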
Target sequence (P31323 whole entry, looked up, other chains not shown, the tested form may be a part): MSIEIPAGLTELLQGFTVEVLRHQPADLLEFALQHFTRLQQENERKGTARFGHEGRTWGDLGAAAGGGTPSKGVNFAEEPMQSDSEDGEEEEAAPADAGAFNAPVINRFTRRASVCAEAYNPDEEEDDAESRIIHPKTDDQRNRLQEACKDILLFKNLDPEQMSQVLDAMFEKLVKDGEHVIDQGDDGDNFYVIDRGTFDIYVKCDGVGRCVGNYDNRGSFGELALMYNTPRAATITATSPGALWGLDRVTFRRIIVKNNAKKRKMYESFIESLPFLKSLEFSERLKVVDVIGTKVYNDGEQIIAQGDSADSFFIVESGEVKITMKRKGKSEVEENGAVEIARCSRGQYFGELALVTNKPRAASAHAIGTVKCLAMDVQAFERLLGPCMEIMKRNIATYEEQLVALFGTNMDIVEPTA
PKA-R1A act: activators of PKA-R1A complex | 340,000 compounds, 0.083% hits | PKA-R1A dissociation, Cy5-IP20 fluorescence polarization; scaled: DMSO 0%, 113 µM cGMP 100% | activation, % at 11.4 µM | AID 504707 | P00514+P68181;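 active = percent activation above the mean of all tested compounds plus 3 SD, cut at about 19% in these data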;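 also: higher means more PKAc released from R1A so a rise in polarization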
PolyA inhibitor: yeast polyadenylation inhibition; S. cerevisiae SKY197-pL101 polyadenylation reporter, beta-gal luminescence; efflux-impaired pdr1/pdr3 knockout yeast; score 100 = 6 SD above DMSO; activity score, % at 12 µM; 300,000 compounds, 0.02% hits; AID 1875;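 active = lowest replicate activity score at least 50, where 100 means six control SD above control mean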;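 also: yeast exposed to compound for 9 h at 30 °C; higher score means more reporter readthrough which indicates perturbed polyadenylation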
* = called active by the depositor; i = inactive; u = inconclusive; x = no result given; + = active, no number. An excerpt weighted towards active compounds, which were near 0.72% of everything screened.

SMILES	Neddyl block	PKA-R2B activ	PKA-R1A act	PolyA inhibitor
O=S1(=O)N=C(N(CCO)/N=C/c2ccc(Cl)cc2)c2ccccc21	+	-3	7	2
COc1ccc(CCNC(=O)C2=CC=CN3CCS(=O)(=O)N=C23)cc1	i	11	-1	x
Cc1cc(C[n+]2ccsc2N)c2ncccc2c1	i	-7	1	-6
COC(OC)C1Nc2ccccc2C(=O)N1c1ccc(F)cc1 (stereo not given)	+	0	-14	x
Cc1nc2c(c3c1[nH]c1ccccc13)C(=O)CC(C)(C)C2	+	0	-10	-9
CCN(CC)S(=O)(=O)c1ccc2c3c(cccc13)C(=O)N2	+	-9	3	8
CN(Cc1ccco1)c1ncnc2ccc(-c3ccoc3)cc12	+	-5	2	x
O=C(CSCc1ccccc1)N1CCN(c2ccc(F)cc2)CC1	i	-13	-9	11
COc1ccccc1Nc1ccc2c(O)cc(S(=O)(=O)O)cc2c1	+	6	-2	x
Cc1c(NC(=O)CN2c3ccccc3CC2C)c(=O)n(-c2ccccc2)n1C (stereo not given)	i	-1	-1	21
C/C(=N\NC(=S)NCC(C)(C)C)c1cc(F)cc(F)c1O	+	-3	-2	-10
CC(=O)c1sc2nc(-c3ccco3)ccc2c1N	+	x	x	0
CCC(=O)Oc1ccc2c(c1)O/C(=C\c1ccco1)C2=O	i	x	x	4
COc1cc(C(=O)NC2CCN(C)CC2)ccc1Nc1ncc2c(n1)N(C1CCCCC1)CCC(=O)N2C	+	-5	-17	x
CN1Cc2c(N3CCOCC3)nc3sc(C(=O)c4ccc(Br)cc4)c(N)c3c2CC1(C)C	+	x	x	-7
Cc1nc(-c2ccc(S(=O)(=O)N3CCCCCC3)cc2)cs1	i	-1	-3	3
Cc1ccc(S(=O)(=O)N2C[C@H]3C(=O)C[C@@H](c4cccc(Cl)c4)N(S(=O)(=O)c4ccc(C)cc4)[C@H]3C[C@H]2c2ccccc2)cc1	i	2	2	x
COc1cc(OC)cc(C(=O)NC(=S)NNC(=O)[C@H]2C[C@@H]2c2ccccc2)c1	+	-4	-16	-26
O=C(c1cccc(Br)c1)N1CCCc2ccccc21	i	-4	-4	u
Cc1cc(C[n+]2ccccc2)c2nsnc2c1	+	-1	-3	12
CC(Oc1ccc2ccc(=O)oc2c1)C(=O)N1CCOCC1 (stereo not given)	+	-9	-10	-6
CCn1nc(NC(=O)Cc2ccc(OC)cc2)c2cc3cc(C)ccc3nc21	i	-3	-2	-2
O=c1[nH]cnc2c1C(c1ccc(Cl)cc1)c1c(nc[nH]c1=O)O2	i	-3	19*	-19
CC1(C)CC(NC(=O)COc2ccc3c4c(c(=O)oc3c2)CCCC4)CC(C)(C)N1	+	0	-2	-4
O=C(Cc1ccc(NC(=O)C2CCCN(C(=O)C3CCC3)C2)cc1)Nc1cccc(C(=O)N2CCCCC2)c1 (stereo not given)	i	-3	-7	x
SMILES	Neddyl block	PKA-R2B activ	PKA-R1A act	PolyA inhibitor
O=c1[nH]cc(N=Cc2cc(Cl)cc(Cl)c2O)c(=O)[nH]1	+	-3	-10	4
COc1cccc(N=c2oc3c(C)ncc(CO)c3cc2C(=O)Nc2ccccc2OC)c1	x	x	x	10
COc1ccc2oc(C(=O)NC3(C)CCS(=O)(=O)C3)c(C)c2c1 (stereo not given)	+	-8	-10	-5
CCOC(=O)c1cn2nc(Oc3cccc(C(F)(F)F)c3)ccc2n1	+	-3	11	8
COc1cc(NC(=O)N2c3ccccc3Sc3ccccc32)c(C(=O)O)cc1OC	+	-1	3	6
O=C(Cn1c(=O)cnc2ccccc21)N1CCN(S(=O)(=O)c2cccc([N+](=O)[O-])c2)CC1	i	-7	-5	27
CCN(C(=O)COC(=O)c1cc2ccccc2cc1OC)c1c(N)n(Cc2ccccc2)c(=O)[nH]c1=O	+	-12	-9	x
Cc1occc1C(=O)N/N=C/C=C/c1ccc(N(C)C)cc1	+	-12	-6	17
Cc1coc2cc3oc(=O)c(CCC(=O)NCc4ccccn4)c(C)c3cc12	x	8	7	21
COc1ccc(Cl)cc1N(C(=O)c1ccco1)C(C(=O)NC1CCCC1)c1ccco1 (stereo not given)	i	-8	-9	12
O/N=C(\Cn1ccnc1)c1ccccc1	i	-8	-7	x
COc1ccc(NS(=O)(=O)c2cc(NC(=O)CCc3ccc(OC)c(OC)c3)ccc2N2CCOCC2)cc1	i	-16	-4	x
COc1ccc(-c2nc3nc(C)c(Cc4ccccc4)c(=O)n3[nH]2)cc1	+	-21	-9	14
Cc1ccc(/C=N/Nc2ccnc3cc(Cl)ccc23)c(C)c1	+	-6	-8	9
Cc1ccc2ccc(C(Nc3cccc(C(F)(F)F)c3)c3cccnc3)c(O)c2n1 (stereo not given)	+	0	-13	-15
CCN(CC)CC(=O)Nc1cc(N(C)C)nc2ccccc12	i	-4	-9	-19
O=C(Cc1ccc(S(=O)(=O)N2CCOCC2)s1)N1CCN(S(=O)(=O)c2ccc(Cl)cc2)CC1	i	3	0	x
CCOC1=C2[C@H](c3ccccc3)N(S(=O)(=O)c3ccccc3)C[C@H]2n2c(=O)n(-c3ccccc3)c(=O)n2C1	i	x	x	x
COc1ccccc1N1CCN(C(=O)CCNS(=O)(=O)c2ccc(Br)s2)CC1	i	-4	3	91*
Cc1cccc(C)c1NC(=O)C(c1ccnc2ccccc12)n1c(=O)c(-c2ccccc2)nc2ccccc21 (stereo not given)	i	x	x	x
COc1ccc(OC)c(/C=C2\S/C(=N/NC(=O)c3ccc4ccccc4c3)NC2=O)c1	+	7	12	3
CC(C)n1cc(/C=N/Nc2ccc(C(=O)O)cc2)c2ccccc21	+	0	-1	6
CC(C)(C)c1ccc(C(=O)Nc2ccc3c(c2)C(=O)NC3=O)cc1	x	2	0	8
OC1CCCN(Cc2cccc3ccccc23)C1 (stereo not given)	i	-10	4	x
CCS(=O)(=O)NCCNc1ccc([N+](=O)[O-])cc1	i	-5	-4	10
SMILES	Neddyl block	PKA-R2B activ	PKA-R1A act	PolyA inhibitor
Cc1ccc(C(=O)c2no[n+]([O-])c2C(=O)c2ccc(C)cc2)cc1	i	-18	-4	100*
Cn1c(C(=O)NCCCN2CCN(c3ccccc3F)CC2)cc2c(=O)[nH]c3ccccc3c21	i	-1	3	-17
CN1CCc2c(sc(/N=C/c3cc(C(C)(C)C)ccc3O)c2C#N)C1	i	10	-4	-8
CCCOc1ccc(C(=O)NNC(=S)NC(=O)c2ccco2)cc1	+	-3	-1	-43
COc1ccc(CCNC(=O)c2ccc(Cl)cc2)cc1OC	i	-4	3	13
COCCCNC(=S)N(CCO)Cc1cc2cc3c(cc2[nH]c1=O)OCCO3	i	-8	-11	-15
